Compound activity (PubChem BioAssay)
IMPase cell inh: membrane-permeable compound that blocks inositol monophosphatase | inhibition (IP1 accumulation), % at 46.1 µM | 120,000 tested, under 10 active | CHO-M1 cells, IP1 accumulation, HTRF TR-FRET ratio; active = well fitted curve in the direction sought with a large enough effect in the signal ratio, not every such curve was filed as active; inconclusive = small, poorly fitted or top-dose-only effect, or a change in a side signal; inactive = no such curve, though single readings can be large or run the other way; the % refers to the signal ratio;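 also: cells stimulated with carbachol in lithium chloride buffer; plate controls were DMSO basal wells for no effect and reference inhibitor wells for full effect; higher means more IMPase inhibition seen as more IP1 and lower FRET ratio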
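CHO-M1, 2000 cells/well, cultured 16–30 h; cpd up to 46 uM; carbachol (50 uM solution, stimulation buffer w/ 50 mM LiCl, pH 7.4), 30 min 37C; IP-One TR-FRET, 10 min RT; Ex 320/Em 665, 620; Hill-fit AC50.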
IMPase Li cell: membrane-permeable IMPase blocker, potentiated with lithium; CHO-M1 cells, IP1 TR-FRET (IP-One), carbachol + lithium; Potency, µM (titrated, usually from 59.4 µM), for the others: at the top dose activity, negative = IMPase inhibition, actives largely listed as inhibitors; 210,000 compounds, 0.35% hits; AID 1457;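 also: IP1 builds up when IMPase is blocked and the TR-FRET signal falls; potency is read from the fitted curve at half-maximal effect; plate controls were basal vehicle for no effect and high inhibitor control for full effect; nearly all actives have a fitted effect of over 50% in size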
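IP1 accumulation measured by competitive TR-FRET in lysed CHO-M1 cells after 30 min compound exposure at 37C, with a small lithium addition to potentiate weak responses. Hill-equation AC50 from ratio and donor-channel data.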
12-hLO inh: blocks human 12-lipoxygenase activity | P18054 | purified 12-hLO, xylenol orange hydroperoxide absorbance | Potency, µM (doses to about 57.1 µM), without a hit: at the highest dose activity change, negative = inhibition, actives largely listed as inhibitors | 150,000 compounds, 0.12% hits | AID 1452; also: potency is read from the fitted curve at half-maximal effect; nearly all actives have a fitted effect of over 55% in size
Target sequence (P18054 whole entry, looked up): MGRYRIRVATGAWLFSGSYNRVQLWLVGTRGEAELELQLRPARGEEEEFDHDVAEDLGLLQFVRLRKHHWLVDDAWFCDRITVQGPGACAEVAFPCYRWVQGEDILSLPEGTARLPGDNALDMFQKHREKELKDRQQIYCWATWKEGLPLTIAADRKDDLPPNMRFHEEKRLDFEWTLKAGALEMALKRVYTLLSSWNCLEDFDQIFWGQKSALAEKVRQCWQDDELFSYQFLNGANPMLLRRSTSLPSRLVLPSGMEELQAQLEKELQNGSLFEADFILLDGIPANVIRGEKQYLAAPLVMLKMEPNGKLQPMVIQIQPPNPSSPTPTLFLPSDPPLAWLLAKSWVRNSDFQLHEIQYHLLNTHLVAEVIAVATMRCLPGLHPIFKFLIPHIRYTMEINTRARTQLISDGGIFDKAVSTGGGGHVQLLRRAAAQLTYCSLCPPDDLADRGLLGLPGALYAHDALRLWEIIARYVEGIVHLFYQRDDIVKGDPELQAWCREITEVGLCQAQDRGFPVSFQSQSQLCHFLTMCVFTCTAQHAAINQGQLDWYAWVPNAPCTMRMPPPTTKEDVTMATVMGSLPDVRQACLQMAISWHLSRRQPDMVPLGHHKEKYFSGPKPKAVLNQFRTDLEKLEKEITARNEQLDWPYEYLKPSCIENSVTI
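Hydroperoxide output read as Fe(III)-xylenol orange absorbance, 573-to-405 nm ratio, after 30 min reaction with 40 uM arachidonic acid. Enzyme: 150 nM purified human 12hLO, 15 min compound preincubation; 25 mM Hepes pH 7.0, room temperature.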
PNC inhibitor: blocks assembly of the perinucleolar compartment; PC3M PTB-GFP, PNC prevalence imaging, 16 h; active compounds read low; 140,000 compounds, 3.1% hits; activity change (PNC), negative = inhibition, % at 10 µM;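 active = readout at or below -70, meaning at least 70% loss of cells showing the perinucleolar compartment, a nuclear body marking cancer cells; inconclusive = readout between -30 and a set limit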;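 also: plate controls were DMSO wells for no effect and camptothecin positive control wells for full effect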
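Read-out is percentage of cells bearing a perinucleolar compartment, from automated 20x imaging of fixed, Hoechst-stained PC3M PTB-GFP cells. Cells were seeded 4 h, then exposed 16 h to compound (23 nl of library stock) in duplicate plates.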
* hit, by the source's call; ? = inconclusive; · = not tested or not shown; [ ] = dose if it differs, or a comment. Many of the other results were omitted from the sample, so hits are more common in it than they were. Unless noted, calls follow the shape of the dose curve; as a rule, active = well fitted curve in the direction sought with a large enough effect; inconclusive = small, poorly fitted or top-dose-only effect, or another doubt; inactive = no such curve, though single readings can be large; an effect the other way counts as inactive or inconclusive. Unless noted, % is scaled to controls: 0 for no effect and ±100 for the full control effect.

SMILES	IMPase cell inh	IMPase Li cell	12-hLO inh	PNC inhibitor
N#C/C(=C\c1cccc([N+](=O)[O-])c1)c1nnc2n1CCCCC2	·	10%	-4%	32
Cc1ccc(Cl)cc1NC(=O)COC(=O)c1ccc(COc2ccc3c(C)cc(=O)oc3c2)cc1	·	-6%	-4%	-113*
Cc1c(C(=O)OC2CCCC2)[nH]c2c1C(=O)CC(c1ccc(C(C)(C)C)cc1)C2 (stereo unspecified)	-1	·	·	·
FC(F)(F)c1cc(NC(=S)Nc2ccc3cc4ccccc4cc3c2)cc(C(F)(F)F)c1	·	13%	·	·
COc1cc([C@@H]2[C@H]3CN(C)CC=C3C(C#N)=C(N)C2(C#N)C#N)cc2c1OCO2	-9	9%[38.3 µM]	-9%	-99*
Nc1ccnc(C(F)(F)F)c1C(=O)c1ccccc1	10	-11%[38.3 µM]	-6%	-82*
CCCOCC1CC2(CC(C)(c3csc(N)n3)OC2=O)C(=O)O1 (stereo unspecified)	0	0%	1%	-119*
CCC[C@@H]1C[C@@]1(CCC)C(NC(=O)c1ccco1)c1ccc(Cl)cc1 (stereo partly specified)	·	2%	-6%	·
O=C(COc1ccccc1-c1ccccc1)N/N=C/c1cccc2ccccc12	21	24%[38.3 µM]	-5%	?
COCCc1ccc(OCC(O)CNC(C)C)cc1 (stereo unspecified)	·	-1%	2%	-91*
COC(=O)c1nc(N)sc1C(C)C	·	-2%	·	·
C=CCC1(NC(C)c2ccccc2)CCCCC1 (stereo unspecified)	·	2%	-4%	-113*
O=C(O)CCc1ccc(-c2ccccc2)[nH]1	·	-2%	-2%[11.4 µM]	·
Cn1ncc([N+](=O)[O-])c1C(=O)Nc1nccs1	·	1%	-2%	-105*
O=C1C2C3c4ccccc4C(c4ccccc43)C2c2nc3ccccc3n21 (stereo unspecified)	6	15%	0%	-100*
Cc1cc(C)c2c(N)c3cccc(C)c3nc2n1	·	14%	0%	-92*
CC(C)Oc1cccc(C(=O)Nc2ccc(-c3nc4cc(Cl)cc(Cl)c4o3)cc2)c1	-13	·	·	·
COc1cc(S(=O)(=O)N2CCOCC2)cc(C(=O)c2nccn2C)c1OC	-1	-3%[38.3 µM]	6%	-88*
OCCOCCn1c2ccccc2c2ccccc21	-6	-17%[38.3 µM]	5%	-139*
COC(=O)Cc1ccc(NC(=S)NCc2ccc(F)cc2)cc1	-6	·	-2%	?
O=C(O)c1ccc([N+]2=Cn3c(nc4ccccc43)C2)cc1	·	4%	-1%[11.4 µM]	·
Cc1cc(C)nc(SCc2nc3nc(C)cc(C)n3c2Br)n1	?	2%[38.3 µM]	-8%	-25
CCc1nc2ccccc2n2c(-c3ccccc3)c3c(=O)n(C)c(=O)n(C)c3c12	2	·	·	·
CO[C@H]1C=CO[C@@]2(C)Oc3c(C)c(O)c4c(O)c(c(C=NN5CCN(C)CC5)c(O)c4c3C2=O)NC(=O)C(C)=CC=C[C@H](C)[C@H](O)[C@@H](C)[C@@H](O)[C@@H](C)[C@H](OC(C)=O)[C@@H]1C	·	40%	-27%	-115*
O=C(CN1CCCCC1)Nc1ccc(Br)cc1[N+](=O)[O-]	·	0%	·	·
SMILES	IMPase cell inh	IMPase Li cell	12-hLO inh	PNC inhibitor
COc1cccc(C2C(C(=O)c3cc4cccc(OC)c4o3)=C(O)C(=O)N2c2cc(C)on2)c1OC (stereo unspecified)	?	10µM*	0%	13
CCOC(=O)C1=C(C)NC(C)=C(C(=O)OC)[C@@H]1c1cccc(Cl)c1Cl	-2[20.6 µM]	-3%	-10%[25.6 µM]	·
C=CCn1c(SC2CCOC2=O)nc2sc(C)c(C)c2c1=O (stereo unspecified)	7	-3%	-6%	-80*
O=C(c1csnn1)N1CCC[C@@]2(CCN(c3ncccn3)C2)C1	·	5%	3%	·
CN[C@@H]1NC(=O)c2ccccc2N1Cc1ccc(F)cc1	·	-2%	1%[11.4 µM]	·
O=C(Nc1ccccc1C(=O)N1CCCC1)c1ccccc1	5	9%	7%	-119*
CCn1c(SCC(=O)Nc2ccc(NC(=O)c3ccco3)c(OC)c2)nc2ccccc2c1=O	5	13µM*	-1%	-28
Cn1cc(Cl)c(-c2n[nH]c(=S)n2-c2ccccc2)n1	·	11µM*	-1%	22
Cc1c(=O)n(OCc2ccccc2)c2ccccc2[n+]1[O-]	1	4%[38.3 µM]	-8%	5
Cc1ccc(NC(N)=S)cc1	·	3%	-4%	11
CC(C)N(Cc1cn[nH]c1-c1ccc(-c2ccccc2)cc1)Cc1nccn1C	·	11%	·	·
c1ccc2c(c1)OCC(c1csc3ncnc(N4CCOCC4)c13)O2 (stereo unspecified)	0	1%[38.3 µM]	-5%	-21
Cc1cc(C)c(S(=O)(=O)Nc2ccc3c(c2)CCC3)c(C)c1	·	-9%	-13%	-89*
COc1ccccc1/C=C1\SC(=O)N(CCC(=O)NNC(=O)c2ccccc2Cl)C1=O	-5	7%	0%	-93*
Cc1sc2nc(CSc3ccccc3)nc(N3CCN(C)CC3)c2c1C	·	14%	1%	27
CCOC(=O)C1CC(c2ccc(Cl)cc2)=NNC1=O (stereo unspecified)	·	2%	·	·
Cc1c(NC(=O)CSc2ccc(Cl)cc2)cccc1-c1nc2cc(Cl)ccc2o1	·	-15%	0%	-113*
COCCn1nnnc1CN1CCC(Cc2ccccc2)CC1	-11	2%	4%	-100*
Cc1ccccc1-c1cncnc1NCc1cccs1	·	4%	·	·
O=C(NNS(=O)(=O)c1ccc(F)cc1)C1CC(c2cccnc2)=NO1 (stereo unspecified)	·	1%	·	·
Cc1nc(NC2CCCCC2)c2nc(-c3ccccc3)n(CCN(C)C)c2n1	·	6%	0%	·
COc1ccc(C(=O)COC(=O)c2ccc(NC(=O)c3ccccc3)cc2)cc1	8	11µM*	4%	-1
N#Cc1c(-c2ccc3c(c2)OCO3)csc1N	1	19%[38.3 µM]	-20%	-103*
N#CC(C#N)=C1C=C2C=C(N3CCOCC3)CCC2CC1 (stereo unspecified)	·	38%	·	·
C[C@@]12CC[C@@H]3[C@H](CCC4=CC(=O)CC[C@]43C)[C@@H]1CC[C@@H]2C(=O)COS(=O)(=O)c1ccc(Br)cc1	·	-16%	-10%[11.4 µM]	·
SMILES	IMPase cell inh	IMPase Li cell	12-hLO inh	PNC inhibitor
Nc1c(C(=O)Nc2nc3ccccc3s2)sc2nc(-c3cccs3)ccc12	?	11µM*	-9%	-28
C=CCOC(=O)c1[nH]c2c(c1C)C(=O)CC(c1ccco1)C2 (stereo unspecified)	8	28%[38.3 µM]	-10%	-29
O=C(Nc1nc2ccc(F)cc2s1)c1cccs1	·	-1%	·	·
CCc1nc(N)c(C#N)c(-c2cccc3ccccc23)c1C	-5	6%	1%	-100*
CC(C)(C)NC(=O)CSC(=Nc1ccc(F)cc1)NC#N	9	6%[38.3 µM]	-4%	?
Cc1cc(C)nc(N/N=C/c2ccco2)n1	-2	27%[38.3 µM]	-1%	-110*
COC(=O)C1=C(C)NC(C)=C(C(=O)OC)C1C(=O)OC(C)C(=O)c1ccccc1 (stereo unspecified)	·	5%	·	·
O=C(N/N=C/c1ccc([N+](=O)[O-])cc1)c1ccc2nc[nH]c2c1	-2	-6%[38.3 µM]	-1%	-88*
COc1ccc(C(=O)N(Cc2ccc(C(C)C)cc2)C2CCS(=O)(=O)C2)cc1 (stereo unspecified)	-2	·	·	·
CCOC(=O)c1cccc(NC(=O)CCS(=O)(=O)c2cccs2)c1	2	-11%[38.3 µM]	-4%	44
Cc1ccc(/C=N/NC(=S)NC2CCS(=O)(=O)C2)cc1 (stereo unspecified)	0	-8%	-4%	-20
O=[N+]([O-])c1ccc2c(c1Nc1ccccc1)=NC1(CCCCC1)N=2	7	9%[38.3 µM]	4%	-109*
